Laboratory results: PubChem BioAssay AID2451 (National Center for Advancing Translational Sciences (NCATS), 2010)
In all, about 290,000 compounds went through this assay and about 2,100 (0.72%) were called active. Roughly 4% stayed inconclusive and do not appear here. Calls follow the shape of the dose curve; as a rule, active = well fitted inhibition curve with a large enough effect; inconclusive = small, poorly fitted or top-dose-only effect, or effect the other way; inactive = flat fitted curve, though single readings scatter. The sample as a whole holds a higher share of actives than the screen did.

The compounds below were run against Fructose-bisphosphate aldolase (Giardia intestinalis (strain ATCC 50803 / WB clone C6)) (UniProt A8B2U2) (assay: qHTS Assay for Inhibitors of Fructose-1,6-bisphosphate Aldolase from Giardia Lamblia). Settings: purified Giardia FBPA; series mostly up to 59.6 µM; activity, negative = inhibition: at the top concentration.
Fructose-bisphosphate aldolase (Giardia intestinalis (strain ATCC 50803 / WB clone C6)), sequence (A8B2U2 whole entry, looked up): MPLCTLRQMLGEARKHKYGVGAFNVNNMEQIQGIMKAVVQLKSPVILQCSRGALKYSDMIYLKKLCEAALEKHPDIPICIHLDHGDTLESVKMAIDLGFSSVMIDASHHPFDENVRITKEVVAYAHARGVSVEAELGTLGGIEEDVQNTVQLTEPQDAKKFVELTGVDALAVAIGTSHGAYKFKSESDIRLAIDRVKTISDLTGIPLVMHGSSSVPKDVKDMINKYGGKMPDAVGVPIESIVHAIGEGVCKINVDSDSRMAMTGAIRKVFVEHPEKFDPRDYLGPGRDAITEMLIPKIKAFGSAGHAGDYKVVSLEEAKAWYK
Excerpt: Assay Provider: Osnat Herzberg, University of Maryland
The objective of this project is to obtain compounds that inhibit Giardia lamblia growth. G. lamblia is a human pathogen which afflicts impoverished nations; it is the most common cause of outbreaks of diarrhea in the United States. During the course of our study of potential drug targets in Giardia, we have identified the Class II (Zn2+ functions in electrophilic catalysis) fructose-1,6-bisphosphate aldolase (FBPA) as an excellent candidate for drug targeting. FBPA is a key glycolytic pathway enzyme, essential for G. lamblia survival. The human FBPA belongs to the Class I aldolases, which have a different substrate binding site structure and a radically different catalytic mechanism (employing a lysine-Schiff base intermediate). Therefore, affinity-based or mechanism-based inhibitors of the Giardia FBPA are expected not to interfere with the catalytic function of the human FBPA.
A glyceraldehyde-3-phosphate dehydrogenase/triose phosphate isomerase/NAD/arsenate coupled assay was adapted to the 1536-well HTP format for use in the primary screen. This was done by coupling it to a diaphorase/resazurin/resorufin reaction that can be monitored by fluorescence (excitation, 544 nm; emission, 590 nm). Compounds identified in this screen will be further evaluated by coupling the glycerol-3-phosphate/triose phosphate isomerase/NADH assay to a phenazine methosulfate/tetranitroblue tetrazolium color reaction. False positives due to the dehydrogenases and diaphorase inhibition will be eliminated, and selectivity assay will triage inhibitors of mammalian triose phosphate isomerase and the Class I FBPA. G. lamblia FBPA inhibitors identified by the in vitro analyses will be examined for growth inhibition of Giardia trophozoites, and for cytotoxicity in human cells.
Step,Parameter,Value,Description
1,Enzyme reagent,2 uL,40 nM FBPA
2,Compound,23 nL,3.68 nM-57.5 uM final concentration
3,Time,10 min,RT Incubation
4,Substrate/detection Reagent,2 uL,Substrate + enzyme coupling system + AmpLite Red kit
5,Time,20 min,RT Incubation
6,Detector,525 nm/598 nm (Fluorescence),ViewLux Fluorescence Read (Read 1)
1,Medium-binding black solid-bottom Kalypsys plates. FRD or Kalypsys dispenser, 2 uL of FBPA enzyme. Bottle kept at 4C.
2,Compound Library (10 mM ,1:5 dilution). Pin-transferred for a [final] range of 3.68 nM-57.5 uM.
4,FRD or Kalypsys dispenser, 2 uL of reaction mixture. Bottle kept at 4C and covered in foil to protect from light.
6,ViewLux Protocol 1194; Excitation filter wheel A (525/20 Pol; BODIPY TMR FP), Emission filter wheel B (598/25 S; BODIPY TMR FP S).
Keywords: Fructose-bisphosphate aldolase, FBPA , Giardia lamblia , Giardia, HTS, Inhibitors
% is scaled to controls: 0 for no effect and ±100 for the full control effect; potency is read from the fitted curve at half-maximal effect.
Also: nearly all actives have a fitted effect of over 55% in size.

Row | Structure (SMILES) | Potency | activity, negative = inhibition
1 | CCCCc1nc(NCc2ccccc2)c(C#N)c2c1CCCC2 |  | 0.951% (inactive)
2 | Cc1ccc(/C=N/NC(=O)c2cc3ccccc3cc2O)o1 |  | -19.7% (inactive)
3 | O=C(Nc1ccncc1)Nc1ccc(F)cc1 |  | -7.88% (inactive)
4 | Cc1ccccc1-n1nc(C)c2c1N=C1C(Cl)=CC(Cl)=CN1C2c1ccc(C(=O)O)cc1 (stereo not given) | 12.6 µM (active) | 
5 | O=C(Cc1c[nH]c2ccccc12)OCCOC(=O)Cc1c[nH]c2ccccc12 |  | -8.65% (inactive)
6 | O=[N+]([O-])c1ccc(Sc2n[nH]c(-c3ccco3)n2)nc1 |  | -26.1% (inactive)
7 | COc1cc2ccccc2cc1C(=O)Nc1nc(C)c(C(C)=O)s1 |  | 0.847% (inactive)
8 | Oc1[nH]c2ccc(Br)cc2c1N=Nc1nn[nH]n1 | 15.8 µM (active) | 
9 | O=[N+]([O-])c1cc([N+](=O)[O-])c2cccnc2c1O | 15.8 µM (active) | 
10 | CC1CCCN(CCOCCOc2ccccc2-c2ccccc2)C1 (stereo not given) |  | -28.2% (inactive)
11 | CCN(CC)c1ccc(/C=N/Nc2nc(C)cc(=O)[nH]2)cc1 |  | -1.27% (inactive)
12 | Cc1ccc(/C=N/NC(=O)CNC(=O)COc2ccccc2)o1 |  | -0.787% (inactive)
13 | COc1ccc(C2CC(c3ccc([N+](=O)[O-])cc3)=NN2C(C)=O)cc1 (stereo not given) |  | 4.54% (inactive)
14 | COc1ccc(CNc2nc3c(c(=O)[nH]c(=O)n3C)n2Cc2ccccc2)cc1 |  | -2.3% (inactive)
15 | CCOC(=O)C1CCN(C(=O)COc2cccc3ccccc23)CC1 |  | -2.04% (inactive)
16 | Cc1cccc(-c2nnc(SCC(=O)O)n2Cc2ccccc2)c1 | 15.8 µM (active) | 
17 | CC(CN1CCOCC1)OC(=O)c1ccc(C(C)(C)C)cc1 (stereo not given) |  | -23.6% (inactive)
18 | O=C(NCCN1CCN(C(=O)c2cccc([N+](=O)[O-])c2)CC1)C(=O)NCc1ccc(Cl)cc1 |  | 6.63% (inactive)
19 | Cc1ccc(CC2CC(=O)N(c3cc(C)ccc3C)C2=O)cc1 (stereo not given) |  | -1.82% (inactive)
20 | Cc1ccc2c(Cl)c(C(=O)NCCCn3ccnc3)sc2c1 |  | 0.0784% (inactive)
21 | CC(C)c1ccc(/C=C2\NC(=O)NC2=O)cc1 |  | -2.07% (inactive)
22 | Cc1ccccc1NC(=O)C1CCCN(C(=O)NCc2ccccc2)C1 (stereo not given) |  | 7.76% (inactive)
23 | CCCCc1cc(=O)oc2c(C)c(OCC(=O)N3CCC(C(N)=O)CC3)ccc12 |  | 10.7% (inactive)
24 | Cc1cccc(C)c1OCCN1CCOCC1 | 15.8 µM (active) | 

Row | Structure (SMILES) | Potency | activity, negative = inhibition
25 | CCOc1ccc(-n2c(SCC(=O)Nc3cc(C(=O)O)ccc3Cl)nc3ccccc3c2=O)cc1 |  | 14.4% (inactive)
26 | COc1ccc2c3c(c(=O)oc2c1)C1O[C@](CCCCN2C(=O)c4ccccc4C2=O)(Cc2c1ccc1ccccc21)O3 |  | -2.65% [at 12.9 µM] (inactive)
27 | COc1cccc(C(=O)Nc2nnc(S(=O)(=O)N3CCCCC3)s2)c1 | 17.8 µM (active) | 
28 | Cc1nnc(N/N=C/c2cccs2)[nH]c1=O |  | -7.41% (inactive)
29 | Brc1ccc(OCCn2ccnc2)cc1 |  | 0.307% (inactive)
30 | COc1ccc(-c2csc(Nc3ccccn3)n2)cc1 |  | -13.5% (inactive)
31 | COc1ccc(Nc2ncnc3ccc(Br)cc23)c(OC)c1 |  | 11.8% (inactive)
32 | CCOC(=O)c1cc(Sc2ccccc2N)cc(C(=O)OCC)n1 |  | 7.21% (inactive)
33 | Cc1cc(N=Nc2ccc3ccccc3c2)ccc1O |  | -0.276% (inactive)
34 | COc1ccc(C(=O)NC(=S)N2CCCCC2c2cccnc2)cc1OC (stereo not given) | 3.55 µM (active) | 
35 | CN1C(=O)c2cccc3c(N)ccc(c23)C1=O |  | 1.83% (inactive)
36 | CN(C)C(=O)CSc1n[nH]c(-c2ccco2)n1 | 15.8 µM (active) | 
37 | Cc1ccc(C)c(N2CCN(S(=O)(=O)c3c(C)[nH]c(C)c3C(=O)N3CCCC3)CC2)c1 |  | 6.26% (inactive)
38 | CC(=O)c1nc2ccccc2n1Cc1ccccc1 |  | -5.52% (inactive)
39 | Cc1cc(C)nc(N/N=C/c2c(C)oc3ccccc23)n1 |  | -26.2% (inactive)
40 | O=c1oc2ccccc2c(CNc2ccccc2)c1[N+](=O)[O-] |  | 8.39% (inactive)
41 | CN(C)CCN(C(=O)C1=COCCO1)c1nc2ccc(Cl)cc2s1 |  | -10.9% (inactive)
42 | CCn1c(SCC(=O)N/N=C/c2ccccc2OCC(=O)O)nnc1-c1ccc(C(C)(C)C)cc1 |  | -14% (inactive)
43 | CCCOc1ccc(-c2c(C(=O)N/N=C/c3ccco3)nnn2-c2nonc2N)cc1 |  | 7.42% (inactive)
44 | CC(=O)N1CCC(C(=O)OCc2ccc(Cl)cc2)(c2ccccc2)CC1 |  | -0.423% (inactive)
45 | CCc1nc(NCCO)c(C#N)c2c1CCCC2 |  | 4.66% (inactive)
46 | O=S(=O)(c1ccc(Br)c2ccccc12)N1CCOCC1 |  | 1.75% (inactive)
47 | Nc1ccccc1Sc1ccc(C(F)(F)F)cc1[N+](=O)[O-] |  | -11.9% (inactive)
48 | CSc1ccccc1NC(=O)c1cc(Cl)sc1Cl |  | -3.44% (inactive)

Row | Structure (SMILES) | Potency | activity, negative = inhibition
49 | COCCCNC(=S)NC(=O)c1ccccc1 |  | 0.0132% (inactive)
50 | COC(=O)c1cc(S(=O)(=O)N2CCN(c3cc(C)ccc3C)CC2)c[nH]1 |  | -28.7% (inactive)
51 | CCOC(=O)c1c(-c2ccccc2)oc2cc(Br)c(O)c(C=O)c12 |  | -9.36% (inactive)
52 | Oc1ccc2ccccc2c1N=Nc1nccs1 | 12.6 µM (active) | 
53 | O=C(Nc1nnc(-c2ccco2)o1)c1ccc(S(=O)(=O)N2CCOCC2)cc1 | 17.7 µM (active) | 
54 | C=C(Br)Cn1c(CCCC)nc2ccccc21 |  | 8.1% (inactive)
55 | CN1CCCc2cc(C#N)c(=O)[nH]c21 | 9.98 µM (active) | 
56 | COCCCNC(=S)N1CCN(c2nc(-c3cccc(OC)c3)cs2)CC1 |  | -13.5% (inactive)
57 | Cc1nnc(N/N=C/c2ccccn2)[nH]c1=O | 1.99 µM (active) | 
58 | Cc1ccc(S(=O)(=O)N(CCCN(C)C)Cc2ccc3c(c2)OCO3)cc1 |  | 17.3% (inactive)
59 | Cc1noc(C)c1CCC(=O)N1CCCC(CO)(Cc2ccccc2)C1 (stereo not given) |  | -4.45% (inactive)
60 | O=c1[nH]c(=S)[nH]c2[nH]c(=S)[nH]c12 | 12.6 µM (active) | 
61 | COc1c(O)c2c(=O)cc(OC)c3c4c(OC)cc(=O)c5c(O)c(OC)c6c(c(c1C[C@@](C)(O)[C@H]6C(C)=O)c23)c54 |  | -22.3% (inactive)
62 | O=C(CN1C(=O)c2ccccc2C1=O)NCc1ccc(C(=O)O)cc1 |  | 5.32% (inactive)
63 | Cn1nnc(NC(=S)NC(=O)c2ccccc2)n1 | 3.15 µM (active) | 
64 | Cc1cccc(N(Cc2ccccc2)C(=O)c2ccccc2F)c1 |  | 7.97% (inactive)
65 | O=C(CNC(=O)Cc1ccccc1)N=Nc1c(O)[nH]c2ccc(Br)cc12 |  | -17.6% (inactive)
66 | CCOCCOC(=O)C(C)Oc1ccc(Oc2ncc(C(F)(F)F)cc2Cl)cc1 (stereo not given) |  | -9.6% (inactive)
67 | COc1ccc(C2=Nn3c(nnc3-c3ccccc3O)SC2)cc1 |  | 5.11% (inactive)
68 | CC(=O)c1ccc(NC(=O)CCc2nnc3ccc(NCc4ccco4)nn23)cc1 |  | 14.7% (inactive)
69 | O=C(COc1cccc(Cl)c1)NCc1ccccc1 |  | 15% (inactive)
70 | CCN(CC)c1ccc(/C=N/Nc2nc(C)cc(C)n2)c(O)c1 |  | -25.3% (inactive)
